Data on 98 molecules can be found in PubChem BioAssay AID1861 (The Scripps Research Institute Molecular Screening Center, 2009).

SMILES strings stand for the structures. Hit rate of the full screen: of about 290,000 compounds, about 3,100 (1.1%) were called active. What follows is part of a selection rich in actives, with near analogues and random picks from the rest. A number with no mark means an inactive call. No stated cut-off is given here; in the data, active means inhibition above about 16% (passing the limit was not always enough); inactive means the rest.

Neuropeptides B/W receptor type 1 (Homo sapiens), sequence (P48145 whole entry, looked up): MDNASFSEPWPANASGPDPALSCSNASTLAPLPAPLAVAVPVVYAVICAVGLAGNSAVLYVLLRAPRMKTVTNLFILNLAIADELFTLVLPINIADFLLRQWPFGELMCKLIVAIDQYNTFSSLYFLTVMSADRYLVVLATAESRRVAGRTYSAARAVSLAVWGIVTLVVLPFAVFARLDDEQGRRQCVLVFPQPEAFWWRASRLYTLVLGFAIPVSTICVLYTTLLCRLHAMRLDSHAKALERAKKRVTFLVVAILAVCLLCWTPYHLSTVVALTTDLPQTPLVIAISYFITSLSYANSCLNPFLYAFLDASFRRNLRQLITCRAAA

This assay addresses Neuropeptides B/W receptor type 1 (Homo sapiens) (UniProt P48145). As to the kind of experiment: blockers of human neuropeptide B/W receptor 1 – cell-based, fluorescence, single concentration, primary screen (AID 1861).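 Further: cells stimulated with the agonist NPW; 0% = agonist with vehicle and 100% = vehicle without agonist.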 The following applies: GPR7-expressing cells, fluorescence antagonist assay; at 4.4 µM; hits give high values.
`CC1CCN(S(=O)(=O)c2ccc(S(=O)(=O)NCc3ccco3)cc2)CC1`: the inhibition was 19.6% (active).
In the case of `COc1ccccc1OCCOc1ccc(/C=C2\C(=N)N3N=C(C)SC3=NC2=O)cc1` it was 21%; in that of `Cc1ccccc1CN1CCNC(=O)C1CC(=O)NCCC1=CCCCC1` (stereo not drawn), -1.59%; in that of `COC(=O)c1ccc(N2CCOCC2)c(NC(=O)c2ccc3c(c2)OCCO3)c1`, -10.5%.
In the case of `O=C(c1cc2ccccc2o1)N1CCN(Cc2ccccc2)CC1` it was -6.86%; in that of `CC(=O)Nc1ccc(NC(=O)CS(=O)(=O)c2cn(CC(=O)N3CCCCC3)c3ccccc23)cc1`, -0.17%.
In the case of `CCN1CCN(c2ccc([N+](=O)[O-])cc2C(=O)c2ccc(Cl)cc2)CC1` it was 32.3% (active); in that of `COc1ccc(OCc2nnc3n2N=C(c2ccccc2)C(CC(=O)O)S3)cc1` (stereo not drawn), -5.82%.
With `CCOc1ccc(C(CC(=O)O)NC(=O)Cc2ccccc2)cc1OC` (stereo not drawn), the inhibition was -15.8%.
The same measure for `N#Cc1ccccc1NC(=O)c1ccc2c(c1)OCO2`: -3.22%; for `CN(C)S(=O)(=O)N1CCC(Oc2cccc(C(=O)NCCCC3CCCC3)c2)CC1`: 34.4% (active); for `O=C(COc1ccc([N+](=O)[O-])cc1)Nc1ccc(N2CCCC2)cc1`: -6.84%.
In the case of `O=C(OCC1O[C@@H](OC(=O)c2cc(O)c(O)c(O)c2)[C@@H](OC(=O)c2cc(O)c(O)c(O)c2)[C@@H](OC(=O)c2cc(O)c(O)c(O)c2)[C@@H]1OC(=O)c1cc(O)c(O)c(O)c1)c1cc(O)c(O)c(O)c1` (stereo partly drawn) it was -5.26%; in that of `CC(C)c1nnc(NC(=O)COC(=O)/C=C/c2ccc([N+](=O)[O-])cc2)s1`, -6.73%.
The same measure for `Cc1cccc(NC(=O)c2cccc(C(=O)Nc3cccc(C)c3C)n2)c1C`: 36.1% (active); for `COc1cccc2cc(C(N)=O)/c(=N\NC(=O)c3ccccc3)oc12`: 20.9%.
Consider `Cc1cc(=O)oc(C)c1C(=O)NC1CC(C)(C)NC(C)(C)C1`, for which the inhibition was 6.27%.
The same measure for `CCCCSCCCNC(=O)C1CCC(CNS(=O)(=O)c2ccc(NC(C)=O)cc2)CC1` (stereo not drawn): 3.79%; for `Cc1ccc(O)c(NC(=S)NC(=O)COc2ccc(Br)cc2)c1`: 89.1% (active); for `COCCn1nnnc1C(c1cc2ccc(OC)cc2[nH]c1=O)N1CCc2ccccc2C1` (stereo not drawn): 17.6%.
In the case of `CCC1C(=O)NCCN1C(=O)c1ccc2nc(Cc3ccc(OC)cc3)oc2c1` (stereo not drawn) it was 10.3%.
The same measure for `CCOc1ccc(S(=O)(=O)Nc2ccc(OC)nc2)cc1`: 6.88%; for `COC(=O)c1c(NC(=O)c2ccc(S(=O)(=O)N3CCOCC3)cc2)sc2c1CCN(C(C)C)C2`: -0.58%.
Take `COc1ccc(CCNS(=O)(=O)c2cc3c(cc2C)NC(=O)CO3)cc1OC`: the inhibition is -11.3%.
In the case of `O=C(NCCc1c[nH]c2ccc(Cl)cc12)c1ccc([N+](=O)[O-])cc1` it was 7.45%; in that of `O=C1CCN(Cc2ccc([N+](=O)[O-])cc2)CCN1[C@H](CO)Cc1ccccc1`, 0.55%; in that of `Cc1cc(-c2n[nH]c(=S)n2/N=C/C(Br)=C/c2ccccc2)n[nH]1`, 4.93%.
In the case of `OCCN(Cc1ccccc1)Cc1ccc(Cl)cc1` it was -3.11%; in that of `COc1ccc(C(=O)CCC(=O)Nc2cccnc2)c(OC)c1`, 2.52%; in that of `COc1ccc(C(CCNCc2ccccc2F)c2ccc(F)cc2)cc1` (stereo not drawn), 27.6% (active).
Turning to `CC1CN(C(=O)CCC(=O)NC2CCN(Cc3ccccc3)CC2)c2ccccc2O1` (stereo not drawn), the inhibition was -0.83%.
The same measure for `CC(=O)N1CCCc2cc(S(=O)(=O)N3CCCC(C(=O)N4CCN(c5cccc(Cl)c5)CC4)C3)ccc21` (stereo not drawn): 35.7% (active).
The same measure for `CC1C(=O)Nc2ccccc2N1C(=O)c1c(F)cccc1F` (stereo not drawn): -14.5%; for `CS(=O)(=O)N1CCc2nc(-c3ccccc3)sc2C1`: -4.29%.
In the case of `COc1cccc(CNS(=O)(=O)c2ccc3c(c2)CC(C)N3C(=O)C2CCC2)c1` (stereo not drawn) it was 17.9%; in that of `Cc1ccc(C(=O)NC(=S)Nc2ccccc2C)cc1`, -4.66%.
For `O=C(NCc1nnc(SCC(=O)N2CCCCCC2)o1)c1ccc(F)cc1`, the inhibition is -18.2%.
In the case of `Cc1ccc(O)c(NC(=O)COc2cc(C)ccc2C)c1` it was 10.6%; in that of `Oc1ccccc1N1CCN(c2ncnc3sc(-c4ccccc4)cc23)CC1`, -12.8%.
In the case of `CC1CCCCN1CC(=O)NCc1ccc2c(c1)OCO2` (stereo not drawn) it was -3.99%; in that of `CCOc1ccc(C(=O)NC(=S)Nc2ccc(N3CCOCC3)c(Cl)c2)cc1[N+](=O)[O-]`, 21% (active).
With `CCOc1cc2[nH]c(=S)n(Cc3ccc(C(=O)N4CCN(C)CC4)cc3)c(=O)c2cc1OCC`, the inhibition is 2.37%.
`O=[N+]([O-])c1ccccc1S(=O)(=O)Nc1cccc2cccnc12`: the inhibition is -12.1%.
In the case of `CCc1c(C)nc2c(-c3ccccc3)c(C)nn2c1Nc1ccc(NC(C)=O)cc1` it was 27.4% (active); in that of `CCNC(=O)c1cnn(-c2ccccc2)c1-c1ccccc1`, -4.37%; in that of `CCOC(=O)C1Sc2[nH]c(=O)sc2C(c2ccc(Cl)cc2)C1C(=O)OCC` (stereo not drawn), -3.9%.
The same measure for `CCc1nc(Nc2ccc(NC(C)=O)cc2)c2oc3ccccc3c2n1`: -6.65%; for `CCN(CC)CCN(C(=O)c1ccc(S(=O)(=O)N2CCOCC2)cc1)c1nc2cc3c(cc2s1)OCCO3`: -11.1%.
For the molecule `CC1(C)CC(CNCCC(c2ccc(F)cc2)c2ccco2)CCO1` (stereo not drawn), the inhibition is 27.9% (active).
As to `COc1cc(OC)c(-n2cc(-c3ccc(Cl)cc3)[nH]c2=O)cc1Cl`, the inhibition was 64.5% (active).
In the case of `CCOc1ccc(-n2c(SCC(=O)Nc3cc(C(=O)O)ccc3Cl)nc3ccccc3c2=O)cc1` it was 2.21%; in that of `COc1ccc(C)cc1NC(=O)NCc1ccccn1`, -18.5%; in that of `O=c1c([N+](=O)[O-])cc(C(F)(F)F)cn1Cc1cccc(Cl)c1`, 1%.
In the case of `O=C(NCCN1CCOCC1)c1ccc(/C=C2\Sc3ccccc3N(Cc3ccc(F)cc3)C2=O)cc1` it was 4.73%; in that of `COc1ccccc1Oc1ccc(S(=O)(=O)Nc2cccnc2)cc1`, 27.5% (active); in that of `Cc1cc(C)c(C(=O)CSc2nc(C)cc(=O)[nH]2)c(C)c1`, 5.17%.
In the case of `Cc1ccc(N(CC(=O)Nc2cccc(N(C)S(C)(=O)=O)c2)S(C)(=O)=O)cc1` it was -0.43%; in that of `CCOC(=O)C1(Cc2ccccc2C(F)(F)F)CCN(C(=O)c2cc(C)n(C)n2)CC1`, -2.9%.
Regarding `CCN(CC)CCOCCOc1ccc(Cl)c2ccccc12`, the inhibition is 27.1% (active).
In the case of `CCCCOC(=O)Cn1c(=N)n(CCN(CC)CC)c2ccccc21` it was 2.44%; in that of `C=CCn1c(CNC(=O)c2ccco2)nnc1SCC(=O)c1ccc(OC)cc1`, -0.25%; in that of `O=C(Nc1ccccc1Cl)Nn1cnnc1`, -16.3%.
The same measure for `O=C(CN(C(=O)CNC(=O)c1cccs1)c1cccc(F)c1)NC1CCCCC1`: 7.46%.
In the case of `COc1cc(OC)c(OC)cc1/C=N/Nc1ncnc2c1[nH]c1ccc(C)cc12` it was -19.8%; in that of `O=C(COC(=O)c1ccccc1SCC(=O)NC1CCCCC1)NC1CCCCC1`, 4.41%.
`Cc1cccc(N2CCN(C(=O)c3cc4c(=O)[nH]c5ccccc5c4n3C)CC2)c1C`: the inhibition was -11.3%.
Regarding `C[C@@H]1C[C@@H]2O[C@H]2/C=C\C=C\C(=O)Cc2c(Cl)c(O)cc(O)c2C(=O)O1`, the inhibition is -17.8%.
The same measure for `COCCN1C(=O)C(=O)/C(=C(/O)c2ccc(S(=O)(=O)N3CCCCC3)cc2)C1c1ccc(OC)c(OC)c1` (stereo not drawn): -6.88%; for `Cc1ccc2nc(C)c3c(c2c1)N(c1ccccc1)CC3`: 36.7% (active); for `CSCc1ccc(C(=O)Nc2cc(C)cc(C)c2)cc1`: 3.49%.
For the molecule `CCN1/C(=C\c2ccc3ccccc3[n+]2CC)Sc2cc(C)ccc21`, the inhibition was 34.1% (active).
In the case of `CCc1nc2ccc(C(=O)N3CCN(c4cccc(Cl)c4)CC3)cc2nc1CC` it was -5.19%.
The same measure for `O=C(CN1C(=O)NC2(CCCC2)C1=O)Nc1ccc(F)c(F)c1F`: 11.1%; for `CCCCNC(=O)CSc1nc2ccc(NC(=O)CSc3nnc(N)s3)cc2s1`: -5.46%; for `O=C(NCc1ccccc1Cl)C1CCN(S(=O)(=O)c2cccc3nonc23)CC1`: -5.03%.
The same measure for `Cc1cc2c(cc1C)N(Cc1ccccc1)C1=NCCCN12`: 23.7% (active); for `COc1cc2ccccc2cc1C(=O)Nc1ccc(NC(=O)c2cccs2)cc1`: -3.15%; for `COc1ccccc1CC(=O)NCCc1c[nH]c2ccccc12`: -0.98%.
With `Cc1ccc(NC(=O)CSc2nc(CSc3ccc(C)cc3)cc(=O)[nH]2)cc1`, the inhibition is -13.7%.
As to `CCNc1c(NS(=O)(=O)c2ccc(C3CCCCC3)cc2)c(=O)oc2ccccc12`, the inhibition is 12.2%.
In the case of `CCc1ccc(NC(=O)c2ccc(Cn3cc([N+](=O)[O-])cn3)cc2)cc1` it was 23.8% (active); in that of `COc1ccc(OCC(O)CNCCNc2nccc(C(F)(F)F)n2)cc1` (stereo not drawn), -3.59%.
In the case of `O=C1c2ccccc2C(=O)N1CCC(c1ccccc1)c1ccco1` (stereo not drawn) it was -19.2%.
On to `O=C1CCCN2N=C(SCC(=O)Nc3ccc(Br)cc3)SC2=N1`, for which the inhibition was 4.5%.
In the case of `CN(Cc1ccccc1)C(=O)c1ccc(NC2=NC3CS(=O)(=O)CC3S2)cc1` (stereo not drawn) it was -12.5%; in that of `COc1cc(NC(=O)c2ccccc2NS(=O)(=O)c2ccc(Cl)s2)cc(OC)c1`, 26.7% (active); in that of `Cc1cc(=O)oc2c(C)c(OCC(=O)NCCc3ccc(S(N)(=O)=O)cc3)ccc12`, 9.11%.
The same measure for `CS(=O)(=O)Nc1cccc(C2=NN(C(=O)c3cccc(F)c3)C(c3cccs3)C2)c1` (stereo not drawn): 19.9%.
In the case of `CCCCNC(=O)CSc1nc2ccc(NC(=O)CSc3nnc(COc4ccccc4C)n3C)cc2s1` it was 8.43%.
On to `COc1ccc(C2C=C(c3ccc(Br)cc3)Nc3nc(NS(C)(=O)=O)nn32)cc1` (stereo not drawn), for which the inhibition is 15%.
The same measure for `Cc1ccc(NC(=S)N(Cc2ccco2)C(C)c2cccs2)cc1` (stereo not drawn): -21.7%; for `COc1ccc(C2CC(c3ccc(C)cc3)Nc3ncnn32)cc1` (stereo not drawn): 3.36%.
The same measure for `CCc1ccc(N2CC(C(=O)N3CCCCCC3)CC2=O)cc1` (stereo not drawn): -4.17%.
Turning to `COc1cc(NC(=O)CN2C(=O)NC(C)(c3ccc(OC(F)F)cc3)C2=O)cc(OC)c1OC` (stereo not drawn), the inhibition is 25.8% (active).
The same measure for `COc1cccc2[nH]c(C(=O)NCCc3ccccc3)cc12`: -9.64%; for `O=C1CN(C(=O)c2ccccc2F)C(c2ccc(F)cc2)c2cc(F)ccc2N1` (stereo not drawn): -1.3%.
In the case of `CCC(C(=O)OCC(=O)Nc1ccc(C(=O)Nc2ccc(OC)cc2)cc1)c1ccccc1` (stereo not drawn), the inhibition was 0.99%.
The same measure for `CSc1nc2ccc(S(=O)(=O)N3CCc4ccccc43)cc2s1`: -0.77%.

As a reminder, the inhibition is the change of the read-out against control, counted positive when it falls.
